Data reported in PubChem BioAssay (NCATS).
Records with an inconclusive call do not appear. Unmarked numbers belong to inactive results. Active and inactive are the calls of the source. Calls come from the whole dose curve; as a rule, active = well fitted cell-killing curve with a large enough effect; inconclusive = small, poorly fitted or top-dose-only effect, or effect the other way; inactive = no such curve, though single readings can be large or run the other way.

Experiment: Quantitative High-Throughput drug screen in 47 multiple myeloma cell lines against the NCATS MIPE library collection: KMS11_JCRBsus cell viability assay (AID 1919873); note: nearly all actives have a fitted effect of over 50% in size
Details: KMS11 myeloma viability, CellTiter-Glo ATP luminescence, 48 h; series mostly up to 45.8 µM; viability (% of control): at the top concentration
Source text: PI: Beverly A. Mock Ph.D.
Laboratory of Cancer Biology and Genetics,
Center for Cancer Research, National Cancer Institute,
National Institute of Health, Bethesda, Maryland
Drug resistance and disease progression are common in multiple myeloma (MM) patients, underscoring the need for new therapeutic combinations. […] We hypothesized that effective combinations would reduce MYC expression and enhance p16 activity. […] These preclinical data identify potentially useful drug combinations for evaluation in drug-resistant MM and reveal potential mechanisms of combined drug sensitivity.
Described herein is the primary MIPE qHTS used to cherrypick compounds. Validated compounds were then further tested for potential synergistic activiy.
[1] Peat TJ, Gaikwad SM, Dubois W, Gyabaah-Kessie N, Zhang S, Gorjifard S, Phyo Z, Andres M, Hughitt VK, Simpson RM, Miller MA, Girvin AT, Taylor A, Williams D, D'Antonio N, Zhang Y, Rajagopalan A, Flietner E, Wilson K, Zhang X, Shinn P, Klumpp-Thomas C, McKnight C, Itkin Z, Chen L, Kazandijian D, Zhang J, Michalowski AM, Simmons JK, Keats J, Thomas CJ, Mock BA. Drug combinations identified by high-throughput screening promote cell cycle transition and upregulate Smad pathways in myeloma. Cancer Lett. 2023 Aug 1;568:216284. doi: 10.1016/j.canlet.2023.216284. Epub 2023 Jun 24. PMID: 37356470; PMCID: PMC10408729.
SEQUENCE No. (e.g., 1, 2, 3, etc.); […] (e.g., Cells, Incubation, Reagent, etc.); VALUE and DESCRIPTION.
1; Cells; 5 uL; white, solid bottom 1536-well Greiner assay plate.
2; Compounds; 23 nL; Kalypsis pin tool (Wako USA) equipped with a 1536-well pin head to transfer to the assay plates.
3; Incubation; 48 hours; 37C incubation.
4; Reagent;5uL; CellTiter Glo (Promega).
5; Detector; 425V; Luminescence; Viewlux PerkinElmer.
NOTES (numbers refer to Sequence numbers above)
1. The cell-based screening methods employed in this study were like those previously published. Briefly, the corresponding myeloma cell lines were screened in 1,536-well plates with 500 cells, 5-uL per well for inhibition of cell viability (assessed by measuring ATP levels with CellTiterGlo).
2. NCATS MIPE 4.0 library of approved and investigational drugs were added using the Kalypsis pin tool. Wells treated with DMSO only for 100% viability and media only for 0% viability were used as controls.
3. The assay plates were covered and incubated for 48 hours in a 37C, 5% CO2 incubator with controlled humidity.
4. After 48 hours, CellTilter-GloTM luminescent substrate mix (Promega) reagent was added to the assay plate and plates we incubated for 5 min at room temperature.
5. Signal was measured as median relative luminescence units on a ViewLux (PerkinElmer) multiplate reader.
[1] Heske CM, Davis MI, Baumgart JT, Wilson K, Gormally MV, Chen L, Zhang X, Ceribelli M, Duveau DY, Guha R, Ferrer M, Arnaldez FI, Ji J, Tran HL, Zhang Y, Mendoza A, Helman LJ, Thomas CJ. Matrix Screen Identifies Synergistic Combination of PARP Inhibitors and Nicotinamide Phosphoribosyltransferase (NAMPT) Inhibitors in Ewing Sarcoma. Clin Cancer Res. 2017 Dec 1;23(23):7301-7311. doi: 10.1158/1078-0432.CCR-17-1121. Epub 2017 Sep 12. PMID: 28899971; PMCID: PMC6636827.
Potency is the fitted concentration of half-maximal effect.

SMILES	Potency	viability (% of control)
CCNC(=O)c1noc(-c2cc(C(C)C)c(O)cc2O)c1-c1ccc(CN2CCOCC2)cc1	0.0235 µM (active)	
CC1=C(CC(=O)O)c2cc(F)ccc2C1=Cc1ccc(S(C)=O)cc1 (stereo not given)	3.72 µM (active)	
Cc1cccc(Nc2nc(N[C@@H]3CCCC[C@H]3N)ncc2C(N)=O)c1	26.4 µM (active)	
CN(C)CCOc1ccc(-c2nc(-c3ccc4c(c3)CCC4=NO)c(-c3ccncc3)[nH]2)cc1	11.8 µM (active)	
CCc1cccc(CC)c1NC(=O)N1Cc2[nH]nc(NC(=O)c3ccc(N4CCN(C)CC4)cc3)c2C1	1.05 µM (active)	
CCC(=O)OCC(=O)[C@@]1(OC(=O)CC)[C@@H](C)C[C@@H]2[C@H]3CCC4=CC(=O)C=C[C@]4(C)[C@@]3(F)[C@@H](O)C[C@@]21C	0.0526 µM (active)	
CNC(=O)c1cc(Oc2ccc(NC(=O)Nc3ccc(Cl)c(C(F)(F)F)c3)c(F)c2)ccn1	14.8 µM (active)	
O=c1[nH]c(=O)n([C@H]2C[C@@H](O)[C@@H](CO)O2)cc1C(F)(F)F	6.62 µM (active)	
CC1=C[C@@H]2[C@@H]([C@@H](O)C[C@@]3(C)[C@H]2C[C@@H](C)[C@]3(O)C(=O)CO)[C@@]2(C)Cc3cnn(-c4ccccc4)c3C=C12	0.0059 µM (active)	
N#CC1(c2cccc(C(=O)Nc3cc(Oc4ccc5nc(NC(=O)C6CC6)sc5n4)ccc3F)c2Cl)CC1	0.132 µM (active)	
CCC[C@H](N[C@@H](C)C(=O)N1[C@@H]2CCCC[C@H]2C[C@H]1C(=O)O)C(=O)OCC		91.6%
CC(C)(CO)[C@@H](O)C(=O)NCCC(=O)O		131%
Clc1ccc(COC(Cn2ccnc2)c2ccc(Cl)cc2Cl)c(Cl)c1 (stereo not given)	23.5 µM (active)	
NC[C@H]1O[C@H](O[C@@H]2[C@@H](O)[C@@H](O[C@H]3O[C@H](CO)[C@@H](O)[C@H](N)[C@@H]3O)[C@H](N)C[C@@H]2N)[C@H](O)[C@@H](O)[C@H]1O		106%
O=C(c1ccc(C=Cc2n[nH]c3ccccc23)cc1)N1CCNCC1	1.05 µM (active)	
O=C(Nc1ncc(SCCN2CCCC2)s1)[C@]1(c2ccc(S(=O)(=O)C3CC3)cc2)C[C@@H]1C1CCCCC1	7.43 µM (active)	
COc1cc(N2CCN(C)CC2)ccc1Nc1nc(N)c(C(=O)c2c(Cl)cccc2Cl)s1	18.7 µM (active)	
COc1ccc(-c2oc3c(CC=C(C)C)c(O)cc(O)c3c(=O)c2O)cc1		105%
CCC[C@H](Nc1nc(-c2ccc(NC(=O)NCC)c(OC)c2)ncc1C)c1cccnc1	0.0012 µM (active)	
COc1ccc(-c2cc3nccn3c(Nc3ncccc3C(N)=O)n2)cc1OC	4.69 µM (active)	

SMILES	Potency	viability (% of control)
C[C@@H]1C[C@H]2[C@@H]3CCC4=CC(=O)C=C[C@]4(C)[C@@]3(F)[C@@H](O)C[C@]2(C)[C@@]1(O)C(=O)CO	0.0132 µM (active)	
O=C(CCCN1CCN(c2ccc(F)cc2)CC1)NC1c2ccccc2CSc2ccccc21 (stereo not given)	10.5 µM (active)	
CN(C)CCCNC(=O)c1ccc(-c2cc(O)c3ncccc3c2)cc1	23.5 µM (active)	
Cc1[nH]c(C=C2C(=O)Nc3ccc(S(=O)(=O)N(C)c4cccc(Cl)c4)cc32)c(C)c1C(=O)N1CCN(C)CC1	11.8 µM (active)	
CCN1CCC(n2cc(CNc3cc(Cl)c4ncc(C#N)c(Nc5ccc(F)c(Cl)c5)c4c3)nn2)CC1	20.9 µM (active)	
O=C1CCCC(=O)C1C(=O)c1ccc(C(F)(F)F)cc1[N+](=O)[O-]		110%
c1cc(OCCN2CCCCC2)cc(-c2n[nH]c3ccc(-c4ncn[nH]4)cc23)c1	16.6 µM (active)	
Cc1cccc(-c2[nH]c(C(C)(C)C)nc2-c2ccc3c(c2)OCO3)n1	16.6 µM (active)	
O=c1[nH]c(=O)n([C@H]2C[C@@H](O)[C@@H](CO)O2)cc1I	2.09 µM (active)	
CCN(CCO)CCCOc1ccc2c(Nc3cc(CC(=O)Nc4cccc(F)c4)[nH]n3)ncnc2c1		87.6%
CC(C)c1c(C(=O)Nc2ccccc2)c(-c2ccccc2)c(-c2ccc(F)cc2)n1CC[C@H](O)C[C@@H](O)CC(=O)O	10.5 µM (active)	
CC(=O)OCC(=O)[C@@]1(O)CC[C@H]2[C@@H]3CCC4=CC(=O)C=C[C@]4(C)[C@@H]3[C@@H](O)C[C@@]21C	0.235 µM (active)	
CCOC(=O)[C@@H](N)CCC(=O)N[C@@H](CSCc1ccccc1)C(=O)N[C@@H](C(=O)OCC)c1ccccc1		89%
O=S(=O)(NCCNCC=Cc1ccc(Br)cc1)c1cccc2cnccc12	16.6 µM (active)	
Cc1cnc(CNC(=O)c2c(=O)c3ccc(N4CCCN(C)CC4)nc3n3c2sc2ccccc23)cn1		91.3% [at 23.2 µM]
Cc1ccc(C(=O)N(CCCN)[C@@H](c2nc3cc(Cl)ccc3c(=O)n2Cc2ccccc2)C(C)C)cc1		1.47%
O=C(O)CCNc1cc(N2CCc3ccccc3CC2)nc(-c2ccccn2)n1		112%
C[C@]12C=CC(=O)C=C1CC[C@@H]1[C@@H]2[C@@H](O)C[C@@]2(C)[C@@H]1CC[C@]2(O)C(=O)CO	0.0935 µM (active)	
O=C(Nc1cccc2c(=O)cc(-c3nn[nH]n3)oc12)c1ccc(OCCCCc2ccccc2)cc1	23.5 µM (active)	
C[C@@H]1CC=CC=CC=CC=C[C@@H](O[C@@H]2O[C@H](C)[C@@H](O)[C@H](N)[C@H]2O)C[C@@H]2O[C@](O)(C[C@@H](O)C[C@@H]3O[C@@H]3C=CC(=O)O1)C[C@H](O)[C@@H]2C(=O)O	16.6 µM (active)	
